Measured values reported in PubChem BioAssay (NCI).
About 79,000 compounds went through this panel and 15% of them were active in at least one assay; those are over-represented in the sample as a whole. Values without a mark were called inactive. Activity calls are given as the source filed them. Rule as the data show it: active = growth inhibition above about 70%; inactive = the rest.

Test: NCI Yeast Anticancer Drug Screen. Data for the rad50 strain (AID 155);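 also: 0% = growth of vehicle-only cultures of the same strain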
Conditions: S. cerevisiae rad50 strain growth inhibition, stronger effect = higher value
Experimental: Growth inhibition of yeast strains with defined genetic alterations is measured as a screen for potential anti-cancer activity. Selected strains with alterations in DNA damage repair or cell cycle control were exposed to compounds and growth inhibition was measured relative to vehicle treated controls. The strain used in this assay is rad50

[1] = at 5.0 µM (retest, dose inferred, filed as 0.5)
[2] = at 50.0 µM (retest, dose inferred, filed as 5.0)

Row | SMILES | growth inhibition (at 1.2 µM) | growth inhibition (at 3.7 µM) | growth inhibition [1] | growth inhibition (at 11.0 µM) | growth inhibition (at 33.0 µM) | growth inhibition [2] | growth inhibition (at 50.0 µM) | growth inhibition (at 100.0 µM)
1 | COC(=O)C1=C(C(=O)OC)C(C(=O)OC)C(C(=O)OC)C(C(=O)OC)(C(=O)OC)C(C(=O)OC)=C1C(=O)OC (stereo not given) | -10% | -14% | 25% | 7% | 25% | 93% (active) | 77.9% (active) | 62%
2 | O=C1C=C(N2CCN(c3ccccn3)CC2)C(=O)c2c(O)ccc(O)c21 | -3% | -8% | 28% | 0% | 37% | 94% (active) | 84.5% (active) | 55%
3 | Cc1ccc(S/C(=C\C(=O)O)c2ccccc2)cc1 | 2% | 4% | -16% | 13% | 30% | 47% | 41.9% | 52%
4 | Cc1nc2ccccc2nc1NNc1ccccc1 | -6% | -12% | 17% | 9% | 46% | 34% | 81.3% (active) | 60%
5 | O=C(O)c1cc2ccc(Cl)cc2c(O)c1C1=CCCCC1 | -7% | -5% | 33% | 11% | 36% | 58% | 74.3% (active) | 76% (active)
